Laboratory results published in PubChem BioAssay AID1159580 (chemical genetic matrix, 2015).
Among all 5,500 compounds or so, about 2,000 (36%) were called active. Roughly 18% stayed inconclusive and do not appear here. Cut-off read from the data, not from the text of the source: active = normalized growth mostly below about 0.91 (no sharp cut-off); inconclusive = no clear call, values can overlap the other calls; inactive = mostly above about 0.92. The list shows a part of the results.

Test: chemical genetic growth profiling, strain panel (AID 1159580);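 note: tested at 20 µM; growth read once vehicle control cultures reached saturation at 30 °C; 1 = growth at the plate median or of vehicle wells; lower values mean less growth of the strain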
Conditions: growth OD

Measured: normalized growth

CC1(C)C[C@@H]2C(=O)CC[C@H]3O[C@]3(C)CC[C@H]21
inactive: S. cerevisiae deletion strains, locus YJR075W, strain HOC1, active compounds read low 1.01 | S. cerevisiae deletion strains, locus YKL009W, strain mrt4, active compounds read low 0.985 | S. cerevisiae deletion strains, locus YKL068W, active compounds read low 0.997 | S. cerevisiae deletion strains, locus YKL085W, strain MDH1 (second series), active compounds read low 0.996 | S. cerevisiae deletion strains, locus YKL085W, strain MDH1, active compounds read low 0.996 | S. cerevisiae deletion strains, locus YKL160W, strain elf1, active compounds read low 1.01 | S. cerevisiae deletion strains, locus YKL190W, strain CNB1, active compounds read low 1.01 | S. cerevisiae deletion strains, locus YKR001C, strain vps1, active compounds read low 0.994 | S. cerevisiae deletion strains, locus YKR026C, strain gcn3, active compounds read low 1.02 | S. cerevisiae deletion strains, locus YKR091W, strain srl3, active compounds read low 1.01 | S. cerevisiae deletion strains, locus YLL001W, strain dnm1, active compounds read low 0.985 | S. cerevisiae deletion strains, locus YLL026W, active compounds read low 1.01 | S. cerevisiae deletion strains, locus YLL041C, strain sdh2, active compounds read low 1.01 | S. cerevisiae deletion strains, locus YLR027C, strain aat2, active compounds read low 1.03 | S. cerevisiae deletion strains, locus YLR039C, strain RIC1, active compounds read low 1.07 | S. cerevisiae deletion strains, locus YLR058C, strain SHM2, active compounds read low 1.01 | S. cerevisiae deletion strains, locus YLR102C, strain apc9, active compounds read low 0.991 | S. cerevisiae deletion strains, locus YLR113W, strain HOG1, active compounds read low 0.951 | S. cerevisiae deletion strains, locus YLR221C, strain rsa3, active compounds read low 1.04 | S. cerevisiae deletion strains, locus YLR258W, strain gsy2, active compounds read low 0.995 | S. cerevisiae deletion strains, locus YLR262C, strain YPT6 (second series), active compounds read low 1.05 | S. cerevisiae deletion strains, locus YLR262C, strain YPT6, active compounds read low 1.06 | S. cerevisiae deletion strains, locus YLR268W, strain sec22, active compounds read low 0.992 | S. cerevisiae deletion strains, locus YLR320W, strain mms22, active compounds read low 1.04 | S. cerevisiae deletion strains, locus YLR330W, strain CHS5, active compounds read low 1.01 | S. cerevisiae deletion strains, locus YLR342W, strain FKS1 (second series), active compounds read low 0.987 | S. cerevisiae deletion strains, locus YLR342W, strain FKS1, active compounds read low 1.01 | S. cerevisiae deletion strains, locus YLR357W, strain rsc2, active compounds read low 1 | S. cerevisiae deletion strains, locus YLR370C, strain arc18, active compounds read low 1.01 | S. cerevisiae deletion strains, locus YLR371W, strain rom2, active compounds read low 0.998 | S. cerevisiae deletion strains, locus YLR384C, strain iki3, active compounds read low 1.03 | S. cerevisiae deletion strains, locus YLR418C, strain cdc73, active compounds read low 1.01 | S. cerevisiae deletion strains, locus YML016C, strain PPZ1, active compounds read low 1 | S. cerevisiae deletion strains, locus YML032C, strain rad52, active compounds read low 0.983 | S. cerevisiae deletion strains, locus YML120C, strain ndi1, active compounds read low 0.999 | S. cerevisiae deletion strains, locus YML124C, strain tub3, active compounds read low 0.995 | S. cerevisiae deletion strains, locus YMR058W, strain fet3, active compounds read low 1.03 | S. cerevisiae deletion strains, locus YMR078C, strain ctf18, active compounds read low 0.989 | S. cerevisiae deletion strains, locus YMR125W, strain sto1, active compounds read low 1.01 | S. cerevisiae deletion strains, locus YMR129W, active compounds read low 1.01 | S. cerevisiae deletion strains, locus YMR205C, strain PFK2, active compounds read low 1 | S. cerevisiae deletion strains, locus YMR223W, strain ubp8, active compounds read low 0.991 | S. cerevisiae deletion strains, locus YMR231W, strain pep5, active compounds read low 1.02 | S. cerevisiae deletion strains, locus YMR263W, strain SAP30, active compounds read low 1.02 | S. cerevisiae deletion strains, locus YMR307W, strain GAS1, active compounds read low 1.01 | S. cerevisiae deletion strains, locus YNL067W, strain RPL9B, active compounds read low 1.01 | S. cerevisiae deletion strains, locus YNL071W, strain lat1, active compounds read low 1.01 | S. cerevisiae deletion strains, locus YNL128W, strain TEP1, active compounds read low 1.02 | S. cerevisiae deletion strains, locus YNL153C, strain GIM3, active compounds read low 1.02 | S. cerevisiae deletion strains, locus YNL183C, strain NPR1, active compounds read low 0.905 | S. cerevisiae deletion strains, locus YNL209W, strain ssb2, active compounds read low 1.01 | S. cerevisiae deletion strains, locus YNL233W, strain BNI4, active compounds read low 1.02 | S. cerevisiae deletion strains, locus YNL248C, strain rpa49, active compounds read low 1.04 | S. cerevisiae deletion strains, locus YNL250W, strain rad50, active compounds read low 0.998 | S. cerevisiae deletion strains, locus YNL271C, strain bni1, active compounds read low 0.997 | S. cerevisiae deletion strains, locus YNL298W, strain CLA4, active compounds read low 0.996 | S. cerevisiae deletion strains, locus YNL307C, strain MCK1, active compounds read low 0.99 | S. cerevisiae deletion strains, locus YNL322C, strain KRE1 (second series), active compounds read low 1 | S. cerevisiae deletion strains, locus YNL322C, strain KRE1, active compounds read low 1.01 | S. cerevisiae deletion strains, locus YNR049C, strain mso1, active compounds read low 1.02 | S. cerevisiae deletion strains, locus YNR052C, strain pop2, active compounds read low 0.999 | S. cerevisiae deletion strains, locus YOL006C, strain TOP1, active compounds read low 1.07 | S. cerevisiae deletion strains, locus YOL012C, strain htz1 1.57 | S. cerevisiae deletion strains, locus YOL147C, strain pex11, active compounds read low 0.997 | S. cerevisiae deletion strains, locus YOR001W, strain rrp6, active compounds read low 1.02 | S. cerevisiae deletion strains, locus YOR061W, strain CKA2, active compounds read low 1.01 | S. cerevisiae deletion strains, locus YOR069W, strain VPS5, active compounds read low 1 | S. cerevisiae deletion strains, locus YOR070C, strain gyp1, active compounds read low 1.02 | S. cerevisiae deletion strains, locus YOR080W, strain dia2, active compounds read low 1.03 | S. cerevisiae deletion strains, locus YOR083W, strain WHI5, active compounds read low 1.01 | S. cerevisiae deletion strains, locus YOR106W, strain vam3, active compounds read low 0.995 | S. cerevisiae deletion strains, locus YOR136W, strain idh2, active compounds read low 0.996 | S. cerevisiae deletion strains, locus YOR144C, strain elg1, active compounds read low 0.995 | S. cerevisiae deletion strains, locus YOR184W, strain ser1, active compounds read low 0.962 | S. cerevisiae deletion strains, locus YOR231W, strain MKK1, active compounds read low 0.947 | S. cerevisiae deletion strains, locus YOR265W, strain rbl2, active compounds read low 1.03 | S. cerevisiae deletion strains, locus YOR270C, strain vph1, active compounds read low 1.07 | S. cerevisiae deletion strains, locus YOR290C, strain snf2, active compounds read low 0.995 | S. cerevisiae deletion strains, locus YOR316C, strain cot1, active compounds read low 0.992 | S. cerevisiae deletion strains, locus YPL051W, strain arl3, active compounds read low 1 | S. cerevisiae deletion strains, locus YPL055C, strain LGE1, active compounds read low 1.04 | S. cerevisiae deletion strains, locus YPL078C, strain atp4, active compounds read low 0.992 | S. cerevisiae deletion strains, locus YPL106C, strain sse1, active compounds read low 0.984 | S. cerevisiae deletion strains, locus YPL240C, strain hsp82, active compounds read low 1.02 | S. cerevisiae deletion strains, locus YPL241C, strain CIN2, active compounds read low 1.01 | S. cerevisiae deletion strains, locus YPL256C, strain CLN2, active compounds read low 0.983 | S. cerevisiae deletion strains, locus YPR119W, strain clb2, active compounds read low 0.992 | S. cerevisiae deletion strains, locus YPR141C, strain kar3, active compounds read low 0.991 | S. cerevisiae deletion strains, locus YPR163C, strain tif3, active compounds read low 0.998 | S. cerevisiae deletion strains, locus YPR167C, strain met16, active compounds read low 0.995 | S. cerevisiae deletion strains, strain wtn01, active compounds read low 0.989 | S. cerevisiae strains, strain wild type, active compounds read low 1.01
